Measured values: PubChem BioAssay AID1578 (Sanford-Burnham Center for Chemical Genomics, 2009)
Out of some 290,000 compounds screened, about 3,000 (1%) were called active. For the sample, actives were picked, then their nearest neighbours and some compounds at random. Unmarked numbers belong to inactive results. No stated cut-off is given here; in the data, active means inhibition mostly above about 36% (no sharp cut-off); inactive means mostly below about 34%.

Test: inhibition of NOD1-driven NF-kB reporter – cell-based, luminescence, uHTS, primary screen (AID 1578);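 further: HEK-293T reporter cells stimulated with the NOD1 agonist gamma-tri-DAP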
Settings: NOD1-driven NF-kB luciferase reporter cells, at 4 µM, active compounds read high

Structure (SMILES)	inhibition
CCCCn1c(NC(=O)c2ccccc2)c(C#N)c2nc3ccccc3nc21	88.5% (active)
CC(=O)Nc1ccc(S(=O)(=O)Nc2ccc3c(c2)OCCO3)cc1	-25%
CCOc1ccc(NC(=O)CN(C)c2nnnn2-c2ccccc2)cc1OCC	39%
Cc1ccc(CNC(=O)C2CCC(=O)N2Cc2ccc(C)cc2)cc1 (configuration not stated)	0.2%
c1ccc(-c2nc3cnccn3c2Nc2ccc3c(c2)OCCO3)cc1	-26.2%
CC(C)CC(COCc1cccc(Cl)c1)N1CCN(C(=O)c2ccc(C(F)(F)F)cc2)CCC1=O (configuration not stated)	-7.1%
COc1ccc(NC(=O)c2cc([N+](=O)[O-])ccc2N2CCCCC2)cc1	-27.2%
Cc1ccc(S(=O)(=O)NC(CN2CCOCC2)=NCCNS(=O)(=O)c2ccccc2)cc1	31.6%
Cc1oc(-c2cccs2)nc1CS(=O)CC(=O)NCc1ccc2c(c1)OCO2 (configuration not stated)	1.1%
Cc1ccccc1S(=O)(=O)Cc1ccc(C(=O)NCc2ccco2)o1	-5.4%
COc1ccc(/C=C/c2nc3ccccc3n2Cc2ccccc2OC)cc1	5.5%
O=C(Cn1nnc(-c2cc(C(F)(F)F)cc(C(F)(F)F)c2)n1)NNC(=S)Nc1ccc(Cl)cc1	10.2%
CCCC(O)(CCC)C(=O)NN(C(=O)CCl)c1ccccc1	-30.8%
O=C(/C=C/c1cccc(C(F)(F)F)c1)Nc1cccc(C(F)(F)F)c1	75.5% (active)
COc1cc2c(cc1OC)C(c1cc(Br)ccc1F)N(C(=O)CCl)CC2 (configuration not stated)	37.2% (active)
O=C(Nc1ccc(S(=O)(=O)N2CCCC2)cc1)c1ccc(CN2CCOCC2)cc1	44.6%
Cc1nc2c(ccc3nc(NC(=O)Cc4cccc5ccccc45)sc32)s1	-33%
Cc1cccc(NC(=S)NC(=O)c2oc3ccccc3c2C)n1	-35.5%
CC1Sc2ccc(Cl)cc2-c2nc(N)ncc21 (configuration not stated)	50.5% (active)
Cc1csc(CN(C)C(=O)CC2C(=O)NCCN2Cc2ccc(F)cc2Cl)n1 (configuration not stated)	-11.4%
CCOc1ccc(NS(=O)(=O)c2ccc(NS(=O)(=O)c3cccs3)cc2)cc1	-17.3%

Structure (SMILES)	inhibition
CCOC(=O)c1c(-c2ccccc2)csc1NC(=O)c1cc(S(=O)(=O)N2CCOCC2)ccc1C	-1.6%
CCOc1ccc(C(=O)C(CN2CCOCC2)c2ccccc2)cc1 (configuration not stated)	-28.1%
Cc1occc1C(=O)O/N=C(\N)c1ccccc1	-8.7%
Cc1[nH]c(=S)[nH]c(=O)c1CCCO	-25.6%
Cc1ccc(C)c(NC(=O)CCN2CCCCC2)c1	-14.7%
COCCn1c(SCC(=O)Nc2ccccc2C(F)(F)F)nc2ccccc2c1=O	-11.7%
CCCCCn1c(=O)[nH]c2cc(C(=O)N3CCN(CC)CC3)ccc2c1=O	-4%
CC1CN(CCOc2ccc([N+](=O)[O-])cc2)CC(C)O1 (configuration not stated)	-4.4%
CCOC(=O)N/N=C/c1c(C)nn(-c2ccccc2Cl)c1Cl	-46.5%
Cc1ccc2sc(N(CCN(C)C)C(=O)c3ccc(S(=O)(=O)N4CC(C)OC(C)C4)cc3)nc2c1C (configuration not stated)	-6.4%
O=C(CSc1nnc(Cn2c(=O)sc3ccccc32)n1CCc1ccccc1)N1CCOCC1	-11.3%
CC(=O)Nc1cccc(C(=O)/C=C/c2ccc(F)cc2)c1	-34.5%
C=CCSc1nc2sc3c(c2c(=O)[nH]1)CC(C)(CC)OC3 (configuration not stated)	-17.8%
Cc1ccc2cc(C#N)c(NCCNC(=S)NCCCN(C)C)nc2c1C	-23.4%
CNc1ccccc1C(=O)OC(C)C(=O)Nc1ccc(Cl)cn1 (configuration not stated)	54.3% (active)
COC(=O)c1c(NC(=O)CCl)sc(C(=O)N2CCOCC2)c1C	80.5% (active)
O=C1CCCN1CCCNC(=S)Nc1ccc(Cl)cc1Cl	-41.9%
Cc1ccc(NC(=O)Cn2c(=O)cnc3ccccc32)cc1S(=O)(=O)N(C)C	-22.2%
COc1cccc(C(=O)N/N=C/C(Br)=C/c2ccccc2)c1	63.6% (active)
Cn1c(-c2csc(-c3ccccc3)n2)n[nH]c1=S	-29.3%
Cc1ccc2sc(NC(=O)CSc3nc(C)cc(C)c3C#N)nc2c1	-16.6%

Structure (SMILES)	inhibition
CC(C)c1nnc(NC(=O)c2ccc3c(c2)OCO3)s1	62.9% (active)
COc1ccc(/C=N/Nc2ccccn2)cc1OC	1.4%
CCCN(CCC)c1ccc(/C=C/c2ccc3cc(OCC)ccc3n2)cc1	-1.6%
Cc1ccc2c(c1)CCCN2C(=O)Nc1ccc2c(c1)OCO2	-2.3%
O=C1NC(=S)S/C1=C\c1ccc2ccccc2c1	5.2%
CC1CN(S(=O)(=O)c2cccs2)CC(C)O1 (configuration not stated)	34.6% (active)
Cc1[nH]oc(=O)c1N=Nc1c(Cl)cccc1Cl	-17%
Cc1cccc(C)c1NC(=O)NC1(C(=O)N2CCN3CCCC3C2)CCCCC1 (configuration not stated)	-19.2%
COc1cccc(C(=O)NC2CCN(CC(=O)Nc3nccs3)CC2)c1	7.4%
Cc1nc(N/N=C/c2ccccn2)sc1C	91% (active)
Cc1ncoc1C(=O)N1CCCC(CCC(=O)NCc2ccc(F)c(F)c2)C1 (configuration not stated)	-31.1%
Cc1ccc(NC(=O)c2sc(C)nc2C)c(C)c1	-0.8%
CCOC(=O)N1CCC(N(CCN(C)C)C(=S)Nc2cc(Cl)cc(Cl)c2)CC1	65.6% (active)
COc1ccc(CCNC(=O)c2cccs2)cc1OC	-51.6%
N#C/C(=C\c1ccc([N+](=O)[O-])o1)c1nc2ccccc2[nH]1	96.8% (active)
O=C(Nc1ncccc1Cl)c1ccccc1F	-31.4%
O=C(c1ccc(Br)c([N+](=O)[O-])c1)N1CCN(Cc2ccccc2)CC1	-6.4%
Cc1cc(Br)ccc1NC(=S)N1CCOCC1	-0.1%
CCOc1ccc(NC(=O)Nc2ccc(NC(C)=O)cc2)cc1	-22.3%
O=C1c2ccccc2C(=O)N1c1ncc(Cc2ccc(Cl)cc2)s1	25.4%
